Assay outcomes as filed in PubChem.
NPR1 activator: GC-A (human) enzyme activation | P16066 | HEK293 GC-A cells, cGMP TR-FRET, EC30 ANP; 0% at EC30 ANP, 100% saturating ANP | activation, % at 10 µM | 0.14% of 370,000 active; in the data active = activation above about 40%
FAS TE block: blocks the thioesterase domain of human fatty acid synthase; 0.67% of 360,000 active; P49327; inhibition, % at 15 µM; AID 602261; recombinant FAS-TE, OMFH fluorogenic substrate, fluorescence endpoint;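 active = compounds whose normalised, plate-corrected inhibition of enzyme fluorescence in the single-dose primary screen is 50% or more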;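 note: 0% = DMSO with enzyme and 100% = substrate without enzyme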
ADAM17 inh: ADAM17 inhibition, QFRET primary screen | 0.83% of 370,000 active | P78536 | recombinant ADAM17, EDANS/DABCYL FRET peptide cleavage | inhibition, % at 6.95 µM;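 active = inhibition above the mean of compounds lying between control limits plus 3 SD, set per campaign, cut at about 8.5% in these data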;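 note: 0% = DMSO-only wells as the low control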
GC-B act: GC-B (human) receptor activation | HEK293-GC-B cells, CNP EC30, cGMP TR-FRET; 0% at EC30 CNP, 100% saturating CNP | activation, % at 10 µM | 0.11% of 370,000 active | P20594;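 active = activation at 10 µM reaching about 35% in either raw or pattern-adjusted values, limit read from the data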
ADAM10 inh: inhibits human ADAM10; 0.62% of 370,000 active; AID 720582; O14672; inhibition, % at 7 µM; recombinant ADAM10, EDANS/DABCYL FRET peptide cleavage, 3 h;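 active = inhibition above a per-campaign cutoff equal to the mean of compounds falling between control-based bounds plus 3 SD, cut at about 20% in these data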;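 note: 0% = DMSO wells while the 100% control is not disclosed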
Target sequence (O14672 214-748 limits assumed): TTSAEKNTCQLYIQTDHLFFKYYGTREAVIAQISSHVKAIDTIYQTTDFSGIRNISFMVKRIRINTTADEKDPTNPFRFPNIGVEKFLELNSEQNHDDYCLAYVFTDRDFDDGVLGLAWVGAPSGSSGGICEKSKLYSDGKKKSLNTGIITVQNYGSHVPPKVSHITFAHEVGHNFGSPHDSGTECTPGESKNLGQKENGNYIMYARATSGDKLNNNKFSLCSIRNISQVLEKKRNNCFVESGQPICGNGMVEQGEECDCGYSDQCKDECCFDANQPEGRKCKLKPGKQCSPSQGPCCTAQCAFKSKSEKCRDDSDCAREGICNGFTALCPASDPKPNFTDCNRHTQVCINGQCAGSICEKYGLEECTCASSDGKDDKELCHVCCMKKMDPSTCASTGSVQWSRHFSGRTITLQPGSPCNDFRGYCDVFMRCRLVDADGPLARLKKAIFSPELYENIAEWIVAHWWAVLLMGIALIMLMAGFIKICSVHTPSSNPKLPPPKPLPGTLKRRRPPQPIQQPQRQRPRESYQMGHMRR
ADAM10 counter: ADAM10 inhibition, counter-screen for ADAM17 exosite hits. shares compounds with ADAM17 inh. recombinant ADAM10, EDANS/DABCYL FRET peptide cleavage, 3 h. inhibition, % at 6.95 µM. 47% of 2,900 active. AID 743256;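 active = mean inhibition over the triplicate runs exceeds the activity threshold set in the earlier primary screen, cut at about 20% in these data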;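 note: 0% = DMSO wells and 100% = marimastat wells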
ADAM17 confirm: confirmation of inhibitors of human ADAM17 | shares compounds with ADAM17 inh | recombinant ADAM17, EDANS/DABCYL QFRET peptide cleavage | inhibition, % at 6.95 µM | 65% of 2,900 active | AID 743257;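 active = mean inhibition across replicates above the hit cutoff set in the primary screen, cut at about 8.5% in these data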;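 note: 0% = DMSO wells and 100% = marimastat wells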
Numbers without * were called inactive; · = no result given. A selection: hits, their analogues and other compounds. The true share with any hit is near 2%.

SMILES | NPR1 activator | FAS TE block | ADAM17 inh | GC-B act | ADAM10 inh | ADAM10 counter | ADAM17 confirm
CC(C)NC(=O)C1CCN(C(=O)C(C(=O)c2ccccc2)n2cc(Cl)ccc2=O)CC1 (centres undefined) | 7 | -4 | -3 | -4 | -7 | · | ·
CCCCOC(=O)C1=C(C)Nc2nnnn2C1c1ccccc1Cl (centres undefined) | -6 | 13 | 9.6* | -8 | 14 | 16 | 8
CCN(c1ccc(NC(=O)COC(=O)C2CCN(c3ccc(C(F)(F)F)cn3)CC2)cc1)C(C)C | -7 | 32 | 8.9* | -6 | 11 | 37* | 18*
Cc1ccc(NC(=O)c2c(C(F)(F)F)nn(C)c2SCc2ccc(Cl)cc2)cc1C | -13 | 35 | 7 | -6 | 17 | · | ·
Cn1c(Cn2c3ccccc3c3ccccc32)n[nH]c1=S | -8 | 0 | 10* | 0 | 17 | 12 | 7
C[C@H]1[C@@H](NCc2cccs2)CC[C@@]23CCCN2C(=O)CCC[C@@H]13 | 2 | · | -3 | -5 | 1 | · | ·
Cc1cc(C(=O)COC(=O)c2ccc3c(c2)OCO3)c(C)n1CC1CCCO1 (centres undefined) | -1 | -3 | -2 | -2 | 0 | · | ·
COC1=C[C@H](C(=O)NCc2ccc(Br)cc2)[C@H](C)[C@@H](c2ccccc2)CC1=O | -4 | · | 7 | 12 | 9 | · | ·
Cc1noc(C)c1NC(=O)Nc1ccc2c(c1)C(=O)N([C@H](C)CO)C[C@H](C)[C@H](CN(C)C(=O)NC1CCCCC1)OCCCC[C@@H](C)O2 | 0 | -3 | 9.8* | 8 | 4 | 27* | 7
CCN(C(=O)Cn1nnc(-c2ccncc2)n1)c1ccccc1 | 4 | · | -3 | -3 | -8 | · | ·
CN1C(=O)c2cc(NC(=O)Nc3ccccc3)ccc2OC[C@H]2O[C@@H](CC(=O)N[C@H]3CCN(Cc4ccccc4)C3)CC[C@@H]21 | 4 | · | -1 | 6 | 6 | · | ·
N#CCSc1nnc2sc3ccccc3n12 | 2 | -2 | 3 | -2 | -13 | · | ·
Cc1cnc(C(=O)N(c2ccc(N3CCOCC3)cc2)C2C(=O)Nc3ccccc3N=C2c2ccc3c(c2)OCO3)cn1 (centres undefined) | 0 | -4 | 11* | -7 | 7 | 11 | 9.8*
COc1cccc(CN(C)C(=O)c2cc(COc3ccc(-n4cncn4)cc3)on2)c1 | -2 | -5 | 8.7* | -3 | 8 | 3 | 4
CC(C)Oc1ccc(Oc2ccc(C#C[C@H](C)N3C(=O)c4ccccc4C3=O)cc2)cn1 | 5 | · | -3 | -6 | 1 | · | ·
CCOc1ccccc1C1c2[nH]c3ccccc3c2C[C@H]2C(=O)N(C3CCN(Cc4ccccc4)CC3)CC(=O)N12 (some centres undefined) | 0 | 25 | 9.7* | -2 | 19 | 27* | 14*
CCCCC(=O)N(C)c1c(CC)nc2c(OCC3CCCCC3)cccn12 | 0 | 10 | 9.7* | -3 | 5 | 0 | 3
CCCCNC(=O)C[C@H]1C(=O)N(Cc2ccc(OC)cc2)C2=CCCCC[C@@]21C(=O)OC | -1 | · | 1 | 2 | 5 | · | ·
CCN(C(=O)c1ccc(C(C)(C)C)cc1)c1nnc(Cn2nnc3ccccc32)s1 | 2 | 23 | 9.3* | 6 | 12 | 18 | 9.5*
O=C(Nc1ccc(N2CCCC2)cc1)c1cccc(F)c1 | -2 | -4 | 18* | -1 | 8 | -3 | 4
COC(=O)[C@]12C[C@H](CC(=O)NCCC(C)C)C(=O)N(Cc3ccco3)C1=C[C@H](C(C)C)O[C@@H]2C1CC1 | -4 | · | 0 | 2 | 2 | · | ·
CN(N)c1nc(C(F)(F)F)nc2ccccc12 | -2 | -1 | -1 | 3 | -5 | · | ·
C[C@@H](NC(=O)c1nc[nH]c1C(=O)N[C@@H](Cc1ccccc1)C(=O)OCc1ccccc1)c1ccccc1 | 0 | 17 | 12* | 7 | 15 | 30* | 17*
Cc1cnc(NC(=O)C2CC(=O)N(c3ccc4c(c3)OCCO4)C2)s1 (centres undefined) | 1 | -4 | -4 | -2 | -12 | · | ·
COc1ccccc1Nc1nc(N)nc(CSC(=S)N2CC(C)CC(C)C2)n1 (centres undefined) | -4 | 16 | 12* | -3 | 17 | 30* | 16*
SMILES | NPR1 activator | FAS TE block | ADAM17 inh | GC-B act | ADAM10 inh | ADAM10 counter | ADAM17 confirm
COC(=O)[C@]12C[C@H](CC(=O)N3CCCCC3)C(=O)N(Cc3ccc(Cl)cc3Cl)C1=C[C@H](C1CCCC1)O[C@@H]2C | -19 | · | -6 | -14 | 0 | · | ·
CC(C)=CCC/C(C)=C/CNCC(=O)N1c2ccccc2[C@]2(C)C[C@@H]3C(=O)N(C/C=C(\C)CCC=C(C)C)CC(=O)N3[C@H]12 | -13 | · | -3 | 1 | -5 | · | ·
CC1=CC2=NC(=O)/C(=C\c3cccn3CCOc3cccc(C)c3)C(=N)N2O1 | -4 | 28 | 8.7* | -3 | 9 | 6 | 7
NNC(=O)C1=NOC2COC3(CCN(c4ncccn4)CC3)OCC12 (centres undefined) | -1 | -5 | -5 | -1 | -6 | · | ·
CC(=O)Nc1ccc(NC(=O)C(C)OC(=O)C23CC4CC(CC(Cl)(C4)C2)C3)cc1 (centres undefined) | -3 | 5 | 9.9* | 7 | -4 | 6 | 6
O=S(=O)(NCC(Nc1ccccc1)c1ccccc1)c1ccc(Cl)cc1 (centres undefined) | -35 | 41 | 9.0* | -15 | 15 | 36* | 21*
CCCCNC(=O)C1CCCN1C(=O)Nc1cc(Cl)cc(Cl)c1 (centres undefined) | -1 | · | -4 | -10 | -9 | · | ·
COc1ccc(N2CC(C)Cn3c2nc2c3c(=O)n(CCN3CCOCC3)c(=O)n2C)cc1 (centres undefined) | 9 | -2 | -3 | 12 | -10 | · | ·
CC(C)(C)OC(=O)NCc1ccc(NC(=O)c2nc[nH]c2C(=O)N[C@@H](Cc2ccccc2)C(=O)OC(C)(C)C)cc1 | 1 | 8 | 8.9* | 6 | 17 | 46* | 23*
C[C@@]12C(=O)N(Cc3ccccc3)CC(=O)N1[C@H]1c3cc(Cl)ccc3OC[C@@H]1[C@@H]2c1ccccc1 | -10 | 26 | 2 | -12 | 15 | · | ·
Cn1cc(C(=O)c2ccc(Cl)cc2Cl)cc1C(=O)N/N=C(\N)COc1ccc(Cl)cc1 | 4 | 24 | 11* | -4 | 16 | 22* | 16*
Cc1cc(Cn2nc(-c3ccccc3)cc2C(=O)NCc2cccc(C(F)(F)F)c2)on1 | 5 | 36 | 4 | 7 | 0 | · | ·
CN(C)S(=O)(=O)c1ccc(S(=O)(=O)Nc2ccc3c(c2)oc2ccccc23)cc1 | 1 | 39 | 9.2* | -3 | 19 | 34* | 17*
Cc1ccc(NC(=O)C(C)OC(=O)c2ccc(NS(=O)(=O)c3ccc(F)c(F)c3)cc2)cc1 (centres undefined) | -1 | 6 | 2 | -1 | 11 | · | ·
C(=C\c1ccccc1)/CN1CCN(C(c2cccc3ccccc23)c2nnnn2Cc2ccccc2)CC1 (centres undefined) | -5 | 23 | 12* | -4 | 19 | 23* | 9.6*
Cc1ccccc1CN1CCCCC(NC(=O)c2ccc3ccccc3c2)C1=O (centres undefined) | 4 | · | 22* | -3 | 5 | 7 | 8
